Measured values from PubChem BioAssay AID624255 (Broad Institute, 2012).
About 4,600 (6%) of roughly 77,000 compounds were called active. Inconclusive results (about 1%) are left out. Many of the other results were omitted from the sample, so actives are more common in it than they were. Unmarked numbers belong to inactive results.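 How the source made its calls: active means mean inhibition above about 93%, with at least 55% of replicates each passing it (limit read from the data, passing the limit was not always enough); inconclusive means only one of those two conditions holds; inactive means neither condition holds.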

Test: T. cruzi intracellular proliferation inhibitors, primary screen, cell-based, beta-gal Tulahuen parasites, NIH3T3 host, luminescence (AID 624255)
Settings: T. cruzi beta-gal in NIH3T3, GalScreen luminescence, 90 h; at 8.34 µM; stronger effect = higher value

| SMILES | inhibition |
| --- | --- |
| C[C@@H]1CCCCO[C@H](CN(C)C(=O)Nc2cccc3ccccc23)[C@H](C)CN([C@H](C)CO)C(=O)c2cc(NS(=O)(=O)c3cccs3)ccc2O1 | 115% (active) |
| C[C@@H]1CCCCO[C@@H](CN(C)C(=O)Cc2ccccc2)[C@@H](C)CN([C@@H](C)CO)C(=O)c2cc(NC(=O)c3ccccc3)ccc2O1 | 60.5% |
| COc1ccc(S(=O)(=O)N2CCCCN3[C@@H](CO)[C@@H](c4ccc(C#CCC(C)C)cc4)[C@@H]3C2)cc1 | 34.4% |
| COc1ccc(S(=O)(=O)N[C@@H]2CC[C@H](CC(=O)N3CCc4ccccc4C3)O[C@H]2CO)cc1 | 16.5% |
| Cc1ccc(S(=O)(=O)N[C@@H]2CC[C@H](CCNC(=O)C3CCOCC3)O[C@@H]2CO)cc1 | 2.56% |
| COc1ccccc1-c1ccc([C@@H]2[C@@H](CO)N3CCCCN(S(=O)(=O)c4cn(C)cn4)C[C@H]23)cc1 | 42.2% |
| C[C@@H]1CN([C@H](C)CO)C(=O)c2cc(NC(=O)Nc3ccc4c(c3)OCO4)ccc2O[C@H]1CN(C)Cc1ccc(-c2ccccc2)cc1 | 70.1% |
| C[C@H](CO)N1C[C@H](C)[C@H](CN(C)C(=O)C2CCOCC2)Oc2ncc(C#Cc3ccccc3F)cc2C1=O | -27.2% |
| C[C@H]1CN([C@@H](C)CO)C(=O)c2cc(C#Cc3ccccc3F)cnc2O[C@H]1CN(C)C | 87.2% |
| N#C[C@H]1[C@H](c2ccc(-c3ccccc3)cc2)[C@@H](CO)N1C(=O)Cc1ccccc1 | 79.5% |
| CCCNC(=O)C[C@@H]1C[C@H]2c3cc(NC(=O)Nc4ccccc4F)ccc3O[C@H]2[C@H](CO)O1 | 10.8% |
| C[C@@H]1CCCCO[C@H](CN(C)C(=O)Nc2ccc(C(F)(F)F)cc2)[C@H](C)CN([C@H](C)CO)C(=O)c2cc(NC(=O)Nc3ccc(C(F)(F)F)cc3)ccc2O1 | 120% (active) |
| COc1cccc(S(=O)(=O)N2C[C@@H](O)COC[C@H]3O[C@@H](CC(=O)N4CCOCC4)CC[C@@H]32)c1 | 22.5% |
| COc1ccc(NC(=O)Nc2ccc3c(c2)C(=O)N([C@@H](C)CO)C[C@H](C)[C@H](CN(C)C(=O)Nc2ccccc2)OCCCC[C@@H](C)O3)cc1 | 54% |
| N#C[C@H]1[C@H](c2ccc(C#Cc3ccc(F)cc3)cc2)[C@@H](CO)N1C(=O)C1CCCC1 | 92.9% |
| CC(=O)Nc1ccc2c(c1)C(=O)N(C)[C@@H]1CC[C@@H](CC(=O)NCC3CCCCC3)O[C@@H]1CO2 | 8.56% |
| C[C@@H]1CN([C@@H](C)CO)C(=O)c2cc(C#Cc3ccccc3)cnc2O[C@H]1CN(C)C(=O)c1ccccn1 | 108% (active) |
| N#C[C@H]1[C@@H](c2ccc(C#CC3CCCC3)cc2)[C@H](CO)N1C(=O)Nc1ccc(F)cc1 | 92.8% |
| O=C(CC1CC1)N1[C@@H]2CN(S(=O)(=O)c3ccc(F)cc3)c3ccccc3[C@@H]2[C@@H]1CO | 19.2% |
| C[C@@H]1CN([C@H](C)CO)C(=O)c2cc(NS(=O)(=O)c3cccs3)ccc2O[C@@H](C)CCCCO[C@@H]1CN(C)S(=O)(=O)c1ccc(Cl)cc1 | 109% (active) |
| C[C@H](O)C#Cc1ccc([C@@H]2[C@H]3CN(S(=O)(=O)c4ccccc4)CCCCN3[C@H]2CO)cc1 | 107% (active) |

| SMILES | inhibition |
| --- | --- |
| CCCC(=O)Nc1ccc2c(c1)C(=O)N(C)[C@H]1CC[C@@H](CC(=O)NCc3ccccc3)O[C@@H]1CO2 | -21.7% |
| COc1ccc(NC(=O)Nc2ccc3c(c2)C(=O)N([C@H](C)CO)C[C@@H](C)[C@H](CN(C)C(=O)Nc2ccc(C(F)(F)F)cc2)OCCCC[C@@H](C)O3)cc1 | 121% |
| CCCNC(=O)Nc1ccc2c(c1)C(=O)N(C)[C@H]1CC[C@H](CC(=O)NC3CCC3)O[C@H]1CO2 | 57.7% |
| COc1cccc(NC(=O)C[C@H]2CC[C@@H]3[C@H](COc4ccc(NC(C)=O)cc4C(=O)N3C)O2)c1 | -37.9% |
| C[C@@H]1CCCCO[C@H](CN(C)Cc2ccc(C(F)(F)F)cc2)[C@H](C)CN([C@H](C)CO)C(=O)c2cc(NC(=O)Nc3ccc(F)cc3)ccc2O1 | 103% (active) |
| CCC(=O)N1CC[C@H]2[C@@H]1c1cc(-c3ccc(C#N)cc3)ccc1N(C)[C@H]2CO | 58.1% |
| Cc1ccc(S(=O)(=O)N[C@H]2CC[C@@H](CC(=O)NCc3ccc(Cl)c(Cl)c3)O[C@H]2CO)cc1 | 64.8% |
| C[C@@H]1CCCCO[C@@H](CN(C)S(=O)(=O)c2ccc(F)cc2)[C@@H](C)CN([C@@H](C)CO)C(=O)c2cc(NS(=O)(=O)c3cccs3)ccc2O1 | 10.6% |
| CC(C)CC#Cc1ccc2c(c1)O[C@H](CN(C)S(=O)(=O)c1cccc(F)c1)[C@@H](C)CN([C@@H](C)CO)S2(=O)=O | 119% (active) |
| C[C@@H]1CCCCO[C@H](CN(C)S(=O)(=O)c2ccc(Cl)cc2)[C@@H](C)CN([C@H](C)CO)C(=O)c2cc(NC(=O)Nc3ccc4c(c3)OCO4)ccc2O1 | 82.9% |
| C[C@H](CO)N1C[C@H](C)[C@@H](CN(C)Cc2cccnc2)Oc2ncc(/C=C/c3ccccc3)cc2C1=O | 12.8% |
| N#C[C@@H]1[C@H](c2ccc(C#Cc3ccccc3F)cc2)[C@H](CO)N1C(=O)C1CCCCC1 | 83.3% |
| CN1C(=O)c2cc(NC(=O)c3ccccc3)ccc2OC[C@@H]2O[C@H](CC(=O)NCC3CC3)CC[C@@H]21 | -30.4% |
| COc1ccc(-c2cnc3c(c2)C(=O)N([C@H](C)CO)C[C@H](C)[C@H](CN(C)S(=O)(=O)c2ccccc2)O3)cc1 | 37.7% |
| C[C@@H]1CN([C@H](C)CO)S(=O)(=O)c2ccc(C#CC(C)(C)O)cc2O[C@@H]1CN(C)Cc1ccccc1 | 34.1% |
| C/C=C/c1cnc2c(c1)C(=O)N([C@H](C)CO)C[C@H](C)[C@@H](CN(C)C(=O)Nc1ccc(C(F)(F)F)cc1)O2 | 108% |
| O=C(C[C@H]1C[C@H]2c3cc(NC(=O)Cc4ccncc4)ccc3O[C@H]2[C@@H](CO)O1)NCc1cccc(F)c1 | -15.1% |
| C[C@H]1CN([C@@H](C)CO)C(=O)c2ccccc2-c2ccccc2CO[C@@H]1CN(C)S(=O)(=O)c1ccc(C(F)(F)F)cc1 | 105% (active) |
| O=C(Nc1ccccc1)N1CCCCN2[C@H](CO)[C@@H](c3ccc(-c4ccccc4F)cc3)[C@H]2C1 | 45.9% |
| C[C@H]1CN([C@@H](C)CO)C(=O)Cc2cc(NC(=O)Cc3cn(C)c4ccccc34)ccc2O[C@@H]1CN(C)Cc1ccc(C(F)(F)F)cc1 | 103% (active) |
| C[C@@H]1CN([C@H](C)CO)C(=O)c2cc(C#CCN(C)C)cnc2O[C@H]1CN(C)C(=O)NC1CCCC1 | -10.7% |

| SMILES | inhibition |
| --- | --- |
| CN(C)CC#Cc1ccc([C@H]2[C@H]3CN(S(=O)(=O)c4ccccc4F)CCCCN3[C@H]2CO)cc1 | 106% (active) |
| COc1cccc(CNC(=O)C[C@H]2CC[C@@H](NC(C)=O)[C@@H](CO)O2)c1 | -45.2% |
| CO[C@@H]1CN(C)C(=O)c2ccc(NS(=O)(=O)c3cn(C)cn3)cc2OC[C@H](C)N(CCC(F)(F)F)C[C@@H]1C | 40.1% |
| C[C@@H]1CN([C@@H](C)CO)C(=O)c2cccc(NC(=O)Nc3cccc4ccccc34)c2O[C@H]1CN(C)S(=O)(=O)c1ccccc1 | 41.2% |
| C[C@@H]1CN([C@@H](C)CO)S(=O)(=O)c2ccc(C#Cc3ccc(F)cc3)cc2O[C@H]1CN(C)S(C)(=O)=O | 113% (active) |
| Cc1ccc(S(=O)(=O)Nc2ccc3c(c2)C(=O)N([C@H](C)CO)C[C@H](C)[C@@H](CN(C)Cc2ccccc2)OCCCC[C@H](C)O3)cc1 | 38.8% |
| O=C(C1CC1)N1CCCCN2[C@H](C1)[C@@H](c1ccc(-c3cccc(F)c3)cc1)[C@@H]2CO | 32.6% |
| O=C(Nc1ccccc1)N1C[C@H]2[C@@H](c3ccccc31)[C@@H](CO)N2Cc1cocn1 | 65% |
| C[C@@H]1CN([C@H](C)CO)C(=O)c2cc(NC(=O)Nc3ccc(F)cc3)ccc2O[C@@H](C)CCCCO[C@@H]1CN(C)CC1CCCCC1 | 115% (active) |
| O=C(Cc1ccncc1)Nc1ccc2c(c1)[C@@H]1C[C@H](CC(=O)N3CCCCC3)O[C@H](CO)[C@@H]1O2 | 14.2% |
| CCC(=O)Nc1ccc2c(c1)C(=O)N(C)[C@@H]1CC[C@@H](CC(=O)NCc3ccccc3Cl)O[C@H]1CO2 | 5.11% |
| C[C@@H]1CN([C@@H](C)CO)S(=O)(=O)c2ccc(C3=CCCCC3)cc2O[C@@H]1CN(C)C(=O)CN(C)C | 84.4% |
| O=C(NCc1ccccn1)[C@@H]1[C@@H](CO)[C@@H]2Cn3c(ccc(/C=C/c4ccccc4)c3=O)[C@H]1N2CC1CC1 | 110% (active) |
| COCC#Cc1ccc([C@H]2[C@H](CO)N3CCCCN(Cc4ccncc4)C[C@@H]23)cc1 | 37.4% |
| C[C@H]1CN([C@@H](C)CO)C(=O)c2cc(C#Cc3ccccc3F)cnc2O[C@@H]1CN(C)C(=O)C1CC1 | -11.1% |
| O=C(Nc1cccc(Cl)c1)N1C[C@@H]2[C@H](c3ccccc31)[C@H](CO)N2C(=O)C1CC1 | 45% |
| COc1cccc(-c2ccc3n(c2=O)C[C@@H]2[C@@H](CO)[C@H](C(=O)NCC4CC4)N(C(=O)NC(C)C)[C@H]32)c1 | -3.92% |
| Cn1cnc(S(=O)(=O)N2CCCCN3[C@@H](CO)[C@@H](c4ccc(C#CC5CCCC5)cc4)[C@@H]3C2)c1 | 54.8% |
| O=C(Nc1ccc(F)cc1)N1CCCCN2[C@H](CO)[C@H](c3ccc(C#Cc4ccccc4)cc3)[C@H]2C1 | 76.6% |
| COc1cccc(S(=O)(=O)N2C[C@H](O)COC[C@H]3O[C@@H](CC(=O)N4CCN(c5ccccc5)CC4)CC[C@@H]32)c1 | 12.2% |
| C[C@@H]1CN([C@H](C)CO)S(=O)(=O)c2ccc(C3=CCCC3)cc2O[C@H]1CN(C)C(=O)c1ccccc1 | -0.873% |
